Measured values reported in PubChem BioAssay.
The source made the active and inactive calls. Unless noted, the rule behind the calls is not given here.

Columns and labels:
[1] = compounds binding Alexa647 anti-His antibody – biochemical, small-molecule microarray, 635 nm fluorescence, artefact control for SMM control protein annotation, primary screen (AID 1128); conditions: higher = more signal;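 note: score merges feature fluorescence with signal-to-noise for each printed compound spot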
[2] = tested on: Human papillomavirus type 1a E7 protein (residues 1-88); experiment: HPV1a E7 small-molecule binders, primary screen, biochemical, small-molecule microarray, residues 1-88, 635 nm (AID 1129); conditions: small-molecule microarray binding, fluorescence 635 nm; higher = more signal
[3] = target: Focal adhesion kinase 1 (Homo sapiens) (UniProt Q05397); experiment: PTK2 protein binding on printed compound slides – biochemical, small-molecule microarray, 635/667 nm fluorescence, BSA, DTT, primary screen (AID 1130); conditions: 635 nm fluorescence, higher = more signal;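 note: composite of spot emission at 667 nm and signal to noise over triplicate slides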
[4] = tested on: Fibrinogen (Alexa647-labelled); experiment: Alexa647-fibrinogen binding to printed small molecules – biochemical, small-molecule microarray, 635/667 nm fluorescence, artefact control for SMM control-protein annotation, profiling panel (AID 1131); conditions: fibrinogen-A647 binding fluorescence, higher = more signal;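 note: z-score merges 667 nm fluorescence with per-spot signal-to-noise over triplicate slides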
[5] = target: Follistatin (Homo sapiens) (UniProt P19883); experiment: FST protein binding to printed compounds – biochemical, small-molecule microarray, 635/667 nm fluorescence, primary screen (AID 1132); conditions: 635 nm fluorescence, higher = more signal
[6] = target: Fibroblast growth factor 2 (Homo sapiens) (UniProt P09038); experiment: basic fibroblast growth factor binding to printed compounds – biochemical, small-molecule microarray, 635/667 nm fluorescence, primary screen (AID 1133); conditions: FGF2, fluorescence 635/667, higher = more signal
[7] = JC-1 mitochondrial potential readout, lung cancer cells – cell-based, A549, JC-1 fluorescence, basal, 24 h, 100 nL, profiling panel (AID 1138); conditions: higher = more signal;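 note: A549 lung adenocarcinoma cells under basal conditions with no added stimulus; test concentration not given here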
Lefty1 = Lefty1 protein binding to printed compounds – biochemical, small-molecule microarray, 635/667 nm fluorescence, primary screen (AID 1139); conditions: fluorescence 635/667, higher = more signal
[8] = tested on: wheat germ agglutinin (Triticum aestivum), Alexa647-labelled; experiment: Alexa647-WGA lectin binding to printed small molecules – biochemical, small-molecule microarray, 635/667 nm fluorescence, artefact control for SMM control-protein annotation, profiling panel (AID 1140); conditions: WGA-A647 binding, 635 nm fluorescence, higher = more signal;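 note: score merges 667 nm feature emission with signal to noise over triplicate slides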
[9] = target: Luciferin 4-monooxygenase (Photinus pyralis) (UniProt P08659); experiment: inhibition of purified Photinus pyralis luciferase – biochemical, luminescence, purified enzyme, 2006 set, primary screen (AID 1141); conditions: purified firefly luciferase, SteadyGlo luminescence, 30 min; higher = more signal, called active from +8 up or from −8 down;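 note: cell-free assay with purified firefly luciferase at 100 ng per well in PBS; test concentration not given here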
[10] = tested on: Wnt5a (protein binding on small-molecule microarray); experiment: small molecules binding Wnt5a protein – biophysical, small-molecule microarray, 635/667 nm fluorescence, primary screen (AID 1142); conditions: 635 nm fluorescence, higher = more signal;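 note: fluorescence read at 667 nm with signal to noise per printed feature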
[11] = ATP-based viability of Huh7 replicon cells – cell-based, CellTiter-Glo luminescence, basal, 48 h, cytotoxicity control for HCV replication inhibitor project, primary screen (AID 1143); conditions: higher = more signal, called active from +8 up or from −8 down;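 note: Huh7 hepatoma cells carrying a hepatitis C replication reporter with no stimulus; test concentration not given here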
[12] = Pseudomonas biofilm growth suppression – PAO1 strain, BacTiter-Glo luminescence, LB-PBS, primary screen (AID 1144); conditions: P. aeruginosa PAO1 biofilm, 12 h, higher = more signal
[13] = basal CRE-LacZ reporter activity in PC12 – cell-based, unstimulated, primary screen (AID 1145); conditions: no forskolin, luminescence, 4.5 h, higher = more signal, called active from +8 up or from −8 down
[14] = forskolin-driven CRE-LacZ activity in PC12 – cell-based, CRE-LacZ reporter, forskolin-stimulated, primary screen (AID 1146); conditions: luminescence, 4.5 h, higher = more signal, called active from +8 up or from −8 down;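 note: PC12 cells with 6xCRE LacZ reporter stimulated by forskolin 10 µM; beta-galactosidase reporter signal reflecting CREB driven transcription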
[15] = target: Streptavidin (Streptomyces avidinii) (UniProt P22629); experiment: compounds binding control protein streptavidin – biophysical, small-molecule microarray, 635/667 nm fluorescence, artefact control for SMM compound annotation, primary screen (AID 1147); conditions: higher = more signal;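 note: signal reflects streptavidin binding to arrayed compounds as a control protein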
[16] = probe aInhba binding on compound microarray – biochemical, small-molecule microarray, 635/667 nm fluorescence, primary screen (AID 1148); conditions: higher = more signal;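 note: score merges 667nm spot fluorescence with signal-to-noise for antibody binding to printed compounds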
Torsin-1A (Homo sapiens) [17] = target: Torsin-1A (Homo sapiens) (UniProt O14656); experiment: TOR1A wild-type binding on microarray – cell lysate, small-molecule microarray, lysate, 635/667 nm, primary screen (AID 1149); conditions: COS7 hTOR1A-WT lysate, 635 nm fluorescence, higher = more signal
Torsin-1A (Homo sapiens) [18] = target: Torsin-1A (Homo sapiens) (UniProt O14656); experiment: torsin A mutant lysate binding on microarrays – cell lysate, small-molecule microarray, COS7 lysate, 635/667 nm fluorescence, primary screen (AID 1150); conditions: COS7 hTOR1A mutant lysate, 635 nm fluorescence, higher = more signal;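 note: score pools 667 nm emission and signal to noise measuring lysate protein binding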
[19] = tested on: Sonic hedgehog protein (Shh); experiment: Sonic hedgehog microarray binding compounds – biochemical, small-molecule microarray, 635/667 nm fluorescence, primary screen (AID 1151); conditions: 635 nm fluorescence, higher = more signal;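 note: Shh protein binding to compounds spotted on small-molecule microarray slides; score combines spot fluorescence intensity with signal-to-noise across triplicate slides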

Fibroblast growth factor 2 (Homo sapiens), sequence (P09038 whole entry, looked up): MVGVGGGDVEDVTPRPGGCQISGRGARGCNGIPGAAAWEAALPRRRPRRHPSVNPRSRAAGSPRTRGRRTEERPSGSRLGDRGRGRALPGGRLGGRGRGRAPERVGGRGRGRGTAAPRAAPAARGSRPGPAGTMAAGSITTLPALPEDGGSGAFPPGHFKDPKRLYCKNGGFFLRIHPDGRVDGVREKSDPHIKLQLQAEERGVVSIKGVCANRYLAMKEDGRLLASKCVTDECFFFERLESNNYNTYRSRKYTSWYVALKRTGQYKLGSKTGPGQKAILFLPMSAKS
Focal adhesion kinase 1 (Homo sapiens), sequence (Q05397 whole entry, looked up): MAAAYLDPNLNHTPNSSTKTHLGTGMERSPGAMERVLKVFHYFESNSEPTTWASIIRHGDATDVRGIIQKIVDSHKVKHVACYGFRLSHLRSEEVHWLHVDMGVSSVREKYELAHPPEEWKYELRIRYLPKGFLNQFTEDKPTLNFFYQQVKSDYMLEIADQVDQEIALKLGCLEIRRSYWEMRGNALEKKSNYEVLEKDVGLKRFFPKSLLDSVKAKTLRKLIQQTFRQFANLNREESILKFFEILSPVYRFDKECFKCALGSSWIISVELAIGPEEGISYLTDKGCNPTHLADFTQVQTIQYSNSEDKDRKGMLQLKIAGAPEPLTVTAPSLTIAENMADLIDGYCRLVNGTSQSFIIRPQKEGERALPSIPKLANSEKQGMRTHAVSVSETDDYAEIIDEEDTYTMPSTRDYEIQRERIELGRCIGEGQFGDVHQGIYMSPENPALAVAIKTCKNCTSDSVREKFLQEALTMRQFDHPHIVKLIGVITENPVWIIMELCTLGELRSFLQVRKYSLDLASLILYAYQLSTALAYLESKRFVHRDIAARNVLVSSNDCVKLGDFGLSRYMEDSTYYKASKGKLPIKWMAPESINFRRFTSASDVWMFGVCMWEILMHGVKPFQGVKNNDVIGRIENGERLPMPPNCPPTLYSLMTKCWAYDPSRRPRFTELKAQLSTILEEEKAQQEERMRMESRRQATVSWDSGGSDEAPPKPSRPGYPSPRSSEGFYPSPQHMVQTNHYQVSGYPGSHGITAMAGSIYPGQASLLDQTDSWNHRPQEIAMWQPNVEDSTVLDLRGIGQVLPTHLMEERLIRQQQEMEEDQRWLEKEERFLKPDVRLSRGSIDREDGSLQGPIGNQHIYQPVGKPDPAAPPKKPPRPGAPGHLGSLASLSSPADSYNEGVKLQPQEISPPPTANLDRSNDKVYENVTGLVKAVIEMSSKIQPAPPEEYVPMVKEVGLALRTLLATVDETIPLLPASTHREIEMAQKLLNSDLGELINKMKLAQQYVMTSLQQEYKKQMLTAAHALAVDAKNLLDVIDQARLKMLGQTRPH
Torsin-1A (Homo sapiens), sequence (O14656 whole entry, looked up): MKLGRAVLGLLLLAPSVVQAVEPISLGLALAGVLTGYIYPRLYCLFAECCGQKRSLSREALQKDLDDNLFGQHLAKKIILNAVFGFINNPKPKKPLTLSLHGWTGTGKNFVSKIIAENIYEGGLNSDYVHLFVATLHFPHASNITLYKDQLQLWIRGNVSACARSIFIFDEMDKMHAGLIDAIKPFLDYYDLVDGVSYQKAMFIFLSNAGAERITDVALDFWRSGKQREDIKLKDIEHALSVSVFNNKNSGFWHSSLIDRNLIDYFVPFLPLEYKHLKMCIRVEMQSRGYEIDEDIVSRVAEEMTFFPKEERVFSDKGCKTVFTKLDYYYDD
Luciferin 4-monooxygenase (Photinus pyralis), sequence (P08659 whole entry, looked up): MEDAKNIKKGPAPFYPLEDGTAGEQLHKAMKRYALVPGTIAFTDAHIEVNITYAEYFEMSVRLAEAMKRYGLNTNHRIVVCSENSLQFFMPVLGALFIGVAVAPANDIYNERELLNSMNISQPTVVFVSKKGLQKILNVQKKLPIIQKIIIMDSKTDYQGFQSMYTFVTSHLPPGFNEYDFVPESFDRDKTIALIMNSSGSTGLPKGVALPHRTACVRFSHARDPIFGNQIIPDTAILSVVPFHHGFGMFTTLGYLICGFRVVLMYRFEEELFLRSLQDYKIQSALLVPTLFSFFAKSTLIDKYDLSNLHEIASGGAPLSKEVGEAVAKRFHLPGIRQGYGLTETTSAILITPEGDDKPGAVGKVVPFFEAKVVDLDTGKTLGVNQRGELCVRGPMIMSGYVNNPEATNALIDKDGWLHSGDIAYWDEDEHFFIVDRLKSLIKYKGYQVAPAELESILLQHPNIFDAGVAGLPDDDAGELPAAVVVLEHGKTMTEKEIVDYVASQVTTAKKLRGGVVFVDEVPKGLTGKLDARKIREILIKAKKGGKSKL
Streptavidin (Streptomyces avidinii), sequence (P22629 whole entry, looked up): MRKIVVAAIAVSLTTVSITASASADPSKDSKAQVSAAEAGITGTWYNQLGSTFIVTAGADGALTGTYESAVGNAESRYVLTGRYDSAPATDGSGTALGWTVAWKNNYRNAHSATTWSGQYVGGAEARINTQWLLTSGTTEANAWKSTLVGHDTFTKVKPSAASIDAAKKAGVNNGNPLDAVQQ
Follistatin (Homo sapiens), sequence (P19883 whole entry, looked up): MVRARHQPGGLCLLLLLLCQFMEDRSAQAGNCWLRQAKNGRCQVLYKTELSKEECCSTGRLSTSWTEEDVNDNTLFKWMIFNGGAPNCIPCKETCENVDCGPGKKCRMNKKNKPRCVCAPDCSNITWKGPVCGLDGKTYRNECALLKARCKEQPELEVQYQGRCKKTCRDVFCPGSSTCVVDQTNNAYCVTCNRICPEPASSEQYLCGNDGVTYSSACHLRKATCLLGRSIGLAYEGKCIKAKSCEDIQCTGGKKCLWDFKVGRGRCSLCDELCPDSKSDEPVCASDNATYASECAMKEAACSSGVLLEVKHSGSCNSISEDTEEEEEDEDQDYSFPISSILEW

SMILES | composite z-score [1] | composite z-score [2] | composite z-score [3] | composite z-score [4] | composite z-score [5] | composite z-score [6] | z-score [7] | composite z-score (Lefty1) | composite z-score [8] | z-score [9] | composite z-score [10] | z-score [11] | z-score [12] | z-score [13] | z-score [14] | composite z-score [15] | composite z-score [16] | composite z-score (Torsin-1A (Homo sapiens) [17]) | composite z-score (Torsin-1A (Homo sapiens) [18]) | composite z-score [19]
COC(=O)[C@@]1(Cc2ccc(OC)cc2)[C@H]2c3cc(C(=O)N4CCCC4)n(Cc4ccccn4)c3C[C@H]2CN1C(=O)c1ccccc1 | 2.3 | 1.26 | 0.464 | 0.8 | 0.169 | -0.332 | 1.37 | -0.467 | 1.2 | 1.91 (inactive) | 0.782 | -1.47 (inactive) | 0.621 (inactive) | 0.201 (inactive) | 1.03 (inactive) | 0.523 | 1.1 | -0.367 | 1.05 | -0.622
C=C(C(=O)CC[C@H](OC(C)=O)c1ccc(OCCO)cc1)C(C)C | 0.772 | -0.02 | -0.381 | 0.711 | 1.4 | 0.911 | -0.217 | 1.45 | 0.0674 | -0.503 (inactive) | 0.35 | -8.04 (active) | -0.28 (inactive) | 1.63 (inactive) | 0.655 (inactive) | 0.934 | -0.125 | 0.612 | 0.909 | 2.13
CC(C)C(=C=CC[C@H](O)c1cccc(OCCO)c1)C[C@H](O)COCc1ccccc1 | 0.366 | 0.165 | 0.107 | 0.637 | 0.235 | 0.562 | -0.241 | 0.554 | -0.0699 | 0.209 (inactive) | 0.148 | -0.33 (inactive) | -0.457 (inactive) | 1.82 (inactive) | 0.526 (inactive) | 1.24 | 0.167 | 1.03 | 0.33 | 2.09
C=CCOC(=O)[C@H]1[C@@H]2C(=O)O[C@@H](c3ccccc3)[C@@H](c3ccccc3)N2[C@@H](c2ccc(OCCOC(=O)[C@@H]3C[C@@H]4C(=O)NCC(=O)N4[C@@H]3c3ccc(O)cc3)cc2)[C@]12C(=O)Nc1ccccc12 | 1.56 | 1.19 | 0.564 | 0.478 | 1.35 | 1.72 | -1.43 | 1.18 | -0.233 | -2.56 (inactive) | 0.773 | -0.987 (inactive) | -0.759 (inactive) | 0.0205 (inactive) | -0.979 (inactive) | -0.0156 | -0.0221 | 0.342 | 0.767 | 2.28
CC(C)c1ccc(NN2C(C(O)c3cccc(O)c3)C=CC3C(=O)N(c4ccccc4)C(=O)C32)cc1 (stereo not given) | 1.16 | 1.25 | 0.781 | 0.992 | 1.35 | -0.179 | 0.116 | 0.61 | 0.754 | -0.824 (inactive) | 0.125 | -0.392 (inactive) | -0.406 (inactive) | 1.39 (inactive) | 1.67 (inactive) | 1.52 | 0.0236 | 0.77 | 1.3 | 0.671
CCN(CC)c1ccc(N2CC=CC34O[C@@H]5/C=C\CCCOC(=O)C5[C@H]3C(=O)N(C(CO)C(C)C)[C@@H]4C2=O)cc1 (stereo not given in full) | 1.02 | -1.04 | 0.409 | -1.1 | -0.45 | -0.593 | 0.8 | -0.217 | -0.615 | -0.557 (inactive) | -0.297 | -0.245 (inactive) | 2.75 (inactive) | -0.0939 (inactive) | 0.119 (inactive) | -0.819 | -0.128 | 0.006 | -1.2 | 0.0008
CCOC(=O)C1=CCC(c2ccc(C#N)cc2)N(S(=O)(=O)c2ccc(C)cc2)C1 (stereo not given) | 1.64 | 1.2 | 0.047 | 0.824 | 0.552 | 0.168 | -0.142 | -0.303 | 1.19 | 0.115 (inactive) | 0.445 | -4.77 (inactive) | -0.0317 (inactive) | 0.22 (inactive) | -0.986 (inactive) | 1.87 | 0.211 | 0.375 | 0.709 | 0.409
CCOC(=O)C1=C[C@@H](CC)N(S(=O)(=O)c2ccc(C)cc2)[C@H]1c1ccccc1 | 0.862 | 1.21 | 1.33 | 0.928 | 0.431 | 0.261 | 2.94 | 0.0048 | 0.749 | 2.12 (inactive) | 0.214 | -3.47 (inactive) | -0.0903 (inactive) | 0.22 (inactive) | -0.55 (inactive) | 1.09 | 0.226 | 0.391 | 0.637 | 0.0552
CCCCCN1CC=CC23O[C@@H]4/C=C\CCC(C)OC(=O)C4[C@H]2C(=O)N(CCCCCO)[C@@H]3C1=O (stereo not given in full) | -0.0232 | -0.413 | -0.0791 | -1.46 | -0.35 | 0.517 | -0.108 | 0.184 | 0.233 | -2.73 (inactive) | -1.01 | 0.292 (inactive) | -1.35 (inactive) | -0.492 (inactive) | 0.069 (inactive) | -1.33 | -0.182 | -0.798 | 0.815 | -0.0084
COCCOC(=O)N1C(=O)[C@@]2(c3cc(C#CCCO)ccc31)[C@H](c1ccccc1OCCO)N1[C@H](c3ccccc3)[C@H](c3ccccc3)OC(=O)[C@H]1[C@@H]2C(=O)N1CCN(c2ncccn2)CC1 | 1.64 | 1.21 | 0.714 | 0.807 | 1.32 | 0.819 | -0.835 | 1.38 | 0.789 | -0.198 (inactive) | 0.544 | -1.01 (inactive) | 0.566 (inactive) | -0.329 (inactive) | 1.99 (inactive) | 1.41 | 0.262 | 0.0623 | 0.835 | 1.37
